Source: PubChem BioAssay AID1508600 (Functional Genomics Laboratory (NCATS/FGL), 2020)
Screen size: about 53,000 sequences; about 3,700 (7%) were called active.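 The calls were made as follows: active = gene knockdowns whose robust z-score for IL-1 alpha signal is at least 2 or at most -2, so actives lie on both sides; inactive = the rest.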 The entries come from a sample that favours actives as a whole.

Test: Components of the Cytosolic LPS Sensing Pathway: Gene Identification via Genome-wide siRNA Screen;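 also: robust z of the log signal after scaling to non-targeting control siRNA wells of the plate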
Settings: RAW264.7 macrophages, IL-1a HTRF, actives lie on both sides, screened at 100 nM (by protocol), cells primed 5 h with Pam3CSK4 first
Method in brief: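 Knockdown: 100 nM siRNA, 48h, RAW264.7. Stimulation: Pam3CSK4 5 h, then LipidA via TransIT-TKO 24 h. Output: supernatant IL-1a HTRF, negative-control-normalized, log robust z-score; viability by CellTiter-Glo.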

z-score, inactive:
CGACCAGCCAUGGUACAAATT against Ptprd -0.83
GGAAACAUCUUGUUGAAGATT against BC106179 0.361
GGUGAACCUGGAAGAACUATT against Manea 1.64
GGUAUCAAGGUGAAGUUGATT against Septin1 0.776
GGAAGGACAAAGAAAGCCUTT against Fbxw4 -0.286
GGUUUCUUUCUCUGAGUUUTT against Man2a1 1.62
GGAAAAUGUCCCACUUUUATT against Olfr70 -0.926
GGAAUACAAAUUCAAGAUCTT against Vamp5 -0.82
GGGACAUGAGUAACUGAUGTT against Dhx8 -0.908
GGAUGUACGGAAGCGAUUCTT against Gmpr2 0.404
GGGAAUAUGACUGAAUAUATT against Ss18 -1.05
CCUGCUCCUUACAUCUCGCTT against Foxred2 1.51
AAGGACGAUCCUGAUUUCATT against Gm5431 0.828
GGAGGUGAACCAUAGAGAGTT against Csrnp2 1.12
GUUGACUGUACCCGAUACATT against Mxd3 -0.0552
GGACAUUGAGGAUUAUGUCTT against Med24 0.332
GCCUUAGGUUGAUAGGAGGTT against Tas2r110 -0.191
GGUUUUGAGUGAGAAAUGGTT against Plekhb2 -0.414
GCGACAAAUCAAAAAGGCCTT against Dnajb9 -0.0942
CGGCUUUGAAGUGGUGUAUTT against Smad9 1.66
CCGCAGUUGUCUUUCAAGATT against Dcaf1 0.724
CCUGGUCAAUCGAUUCAUATT against 5330416C01Rik -0.12
CGACUAUUUGGGUGGCAAGTT against Scin -0.103
CCUCCACAUUUAUUUGCUATT against Mbtd1 1.23
GCGAUAUGAAUAUCAUCUUTT against Fbxo22 -0.0727
GCUUAUAAUGGCAAUAUUGTT against Nvl 0.275
GGUGGUAGAACUGUUAAAATT against Klc2 0.311
CGAAACUCCCAUUGUUAAUTT against Zfp521 1.29
GCGCACAAAAAACAUGAUATT against Plaat5 0.211
GGACACCAUGCCACAGACATT against Hlx -1.43
GGCUGUGUGAGUCUGCUCATT against Ankrd55 -0.0408
GGUCAUGCAAGACAAGAUCTT against Lrrc8c 0.487
GCUAAAAGGCUACGGGAGUTT against Bhlhe23 -0.266
GGAAAUAUCCUAAACAGAATT against Gdpd2 -0.864
GGACUUGCCUUGAUCGCUATT against Mars2 0.853
GGAGUUGAGCAAGACCAAGTT against Ccdc102a 0.628
GGUUUGUGGAUGACAACGGTT against Mtf1 0.216
AAAAGCUUCACCUAACUAUTT against Ascc1 1.73
GGAUUUGGAUUUGGAUUUUTT against Tsc22d3 0.387
GCUUCCUCUUAUCAUAUAATT against Rgs13 -0.119
GCCGUUUAUUCAUUGCACUTT against Cdc123 1.21
GGUUAGUUCCUUAAAUUCCTT against BC016579 1.21
CCAGUCUUAUCUGUAGAAGTT against Obox1 -1.69
GCUACUGAACGAGAAUGCCTT against Zc3h12a 0.394
GGUUUGUAGAGGCAUCAAGTT against Snph -0.13
GGAAUACCAGGCCUUCCUUTT against B4galnt1 -0.886
GGCAAUGACCUUGUAAAGATT against Tomm34 -1.56
CCUAGUCAUAUUCUACAGUTT against Iqca1l 0.77
GCUUCAUGGAUGCAAUUGATT against Adhfe1 -0.659
CCGUUGGAUACUGUAGUUCTT against Gpr152 0.023
GGACUGAAGGAUGCCUCAATT against Cngb1 0.78
GGUCGCUAUUAAGAUCAUUTT against Mark4 0.491
CCUUGAAAAGUCUAAACGUTT against Tmod2 0.375
GCUACUAAAUUCUGUUUUGTT against Nol4l 0.325
GGCUUACCUGGUCUACUCCTT against Wnt8b -0.95
GCAUGAAAAGGUAUUACUCTT against Exoc6 0.734
GGGAAGUGGAAACAGUUCUTT against Icam2 0.461
GGAUCAAAUCAAGAAGAUGTT against Chmp5 0.627
GGGAUGUGAGGGAAUUAACTT against B4galt3 -1.03
GAGAUAAGAUGGGAAAAAATT against Ssbp2 -0.338
GCCAACAAGCAUUCCAUUGTT against Mrap -0.991
GGACAGAUGGAAUAGUGAATT against Klra10 -0.657
GUGUCAUUUCCCGGGACAUTT against Atp5g1 1.64
GCCAGCUACUCUCUUGAGATT against Olfr419 -1.03
CCUUGUUUGAAUAACGAACTT against 5830427D03Rik -1.73
GGCAUGUAAUUUGAUGAUCTT against Mansc1 -1.48
GGACUUCGACAAACUGAAGTT against Zfp532 0.547
CCUAAAUCCUUUUGAACCCTT against Anapc16 0.295
GGACUGGUUCAUCCUUGUGTT against G6pc 0.922
GGAAAGUUAAUGCACAUUUTT against Hmg20a -1.68
GAACAUGGAAAGCAGCAUUTT against Lce1m -0.757
GGAUAACUCCUUAUUUAACTT against Teddm3 1.25
GCUGAUCCACGACUACUUGTT against Rab10os 1.24
GGAUAUACAAGCACAAACUTT against Gjc3 0.432
GUUUAUGGCCUCCUGUUGCTT against Gpbar1 -0.773
UAAUGGCUGCUGUCUCCUGTT against Olfr441 0.405
GGUUAAUCUUAACAACAUCTT against Tmod1 0.266
GGUCAUCAACGUGCUAGAGTT against Nucb1 -1.3
GCCCUUACAUAAUAGCUUGTT against Tacr2 1.56
GCAUUGAAGUCACCUCCACTT against Clcn2 0.161
GCUCUAGACAUAUGAGGCUTT against Wee2 -0.0864
GGGAGAAAAUUGGCUUAGATT against Dclre1b 0.424
GCAGAGGGACAGUCUACAUTT against Rorc -0.534
GCCUCAUCCCUAUAGUCCUTT against Spaca9 -0.257
GGUUGUGAACAGUCCACCCTT against Ski 0.461

z-score, active:
GCUAGUACUAUUACCUGCUTT against Enkd1 2.17
GGAAUAGUGAAGGUACUUUTT against Cer1 2.4
GGAAGAAGUAGACCUGUCUTT against Aar2 -2.36
GGAAGUAGGAUGAUGUUGGTT against Hmga1 -2.08
GGUCGGUGUUUUAUCUGCUTT against Slc17a9 -3.2
GGUUAUUAAGGAUAAACUGTT against Cops5 2.28
CGAUUUGCAGCCCUCAUGATT against Inka1 -2.27
GGAUUUAUCCUGGUGACUUTT against Cox20 2.49
CCCAGGUUCCGGAGAACAATT against Abcc5 2.14
GCCACGACAACAAAUCCCATT against Lbr -2.62
CCUGUGAAAUACCAGCGUGTT against Rsl24d1 2.05
GCAGAACACCGCUGGAAGUTT against Pard3 3.14
CGCUACGACUAGAGUUUGCTT against Rbpms 2.36
GCUGGUCUAUGUGGAAAGGTT against Brap 2.32
UUUGAACAGUCACUCCUCGTT against Ipcef1 2.18
GGUGCAGGCCAUGAUUUACTT against C1qtnf4 2.65
GGAGAUGAACCAUUAUGUCTT against Mycbp -2.03
GCUUAAUAAUUUCAUCCAGTT against Brms1l 2.44
GGUGGAGUUUAAACUUACATT against Atp4b 5.64
GGUCAAUUGUCCAUAUGACTT against Tox3 -2.24
GGGUUUUUUCCAGUCAUCUTT against Nfx1 -2.02
GCCAGGAUAUGGAUAUGCATT against 1520401A03Rik -2.06
